Our source for the Potency and cell number change values is PubChem BioAssay AID2685 (National Center for Advancing Translational Sciences (NCATS), 2010).

Structures are written as SMILES. The whole screen tested about 320,000 compounds, of which about 2,100 (0.66%) were called active. Not shown: some 53% with an inconclusive outcome. Calls come from the whole dose curve; as a rule, active = well fitted inhibition curve with a large enough effect in the signal ratio, with a control signal flat (not every such curve was filed as active); inconclusive = small, poorly fitted or top-dose-only effect, or effect the other way, or a change in a side signal; inactive = flat fitted curve, though single readings scatter; the % refers to the signal ratio. Shown is part of a subset that was picked to be rich in actives.
Potency is the fitted concentration of half-maximal effect.

This assay is described as follows: qHTS Assay for Lipid Storage Modulators in Drosophila S3 Cells.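 For cell number change: cells counted by Cell Tracker Red CMTPX staining in the red channel.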 The following applies: BODIPY lipid droplet fluorescence, 18-24 h, cells fed with added oleic acid; cell number change: measured here: cell count max response; series mostly up to 46.1 µM. The gist of the method: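 Laser-scanning cytometry quantifies lipid droplet accumulation (500–530 nm total intensity; droplet/cell object ratio) in oleic acid-fed (400 uM added) Drosophila S3 cells treated with a concentration series. 20 uM Triacsin C defined 100% inhibition.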
For orientation: Quantitative high-throughput screening tests each substance at several concentrations.
As to `CCCOC(=O)Cn1c(=O)c2cc3c(=O)n(CC(=O)OCCC)c(=O)c3cc2c1=O`, the Potency result is “inactive” and the cell number change is -10.2%. Take `CC(=O)Nc1ccc2nc(NS(=O)(=O)c3ccc(C)cc3)sc2c1`: the Potency result is “inactive” and the cell number change was 2.04%. For `CC(C)(C)N(Cc1ccccc1)C(=O)COC(=O)c1ccc(Br)o1`, in that order: “inactive” and -7.45%. With `Oc1ccc(Br)cc1C=Nc1ccc(Cl)cc1`, the Potency entry is “inactive” and the cell number change was -3.17%. The matching figures for `O=C(Nc1ccc(NC(=O)c2ccc(Cl)cc2Cl)cc1)c1ccc2c(c1)OCO2`: 16.4 µM (active) and -0.901%. The matching figures for `Cc1[nH]c2ccccc2c1SCC(=O)N1CCC(C)CC1`: “inactive” and -5.95%. On to `C=CCn1c(SCc2nc3sc(C(=O)O)c(C)c3c(=O)[nH]2)nnc1-c1ccccc1`, for which the Potency result was “inactive” and the cell number change is -15.1%. For `CCCCCCCNC(=O)C1(CC2CC(c3ccc(Cl)cc3)=NO2)CCNCC1` (configuration not stated), in that order: “inactive” and -6.47%. For `O=C(NCC1COc2ccccc2O1)c1cccc(S(=O)(=O)N2CCCCC2)c1` (configuration not stated), in that order: 2.06 µM (active) and -15.1%.

In the case of `COC(=O)c1c(NC(=O)c2ccccc2OC)sc(C(=O)N2CCOCC2)c1C`, the Potency entry is “inactive” and the cell number change stood at 4.76%. The matching figures for `CCCc1ccc2oc(C(=O)N3CCN(c4cnccn4)CC3)c(C)c2c1`: “inactive” and -14.5%. The matching figures for `O=C1/C(=C\c2ccco2)CCC/C1=C\c1ccco1`: 20.6 µM (active) and -21.3%. For `CC(C)(C)NC(=O)C(c1ccc(F)cc1)N(Cc1ccco1)C(=O)c1csnn1` (configuration not stated), in that order: “inactive” and -0.0921%.

With `C/C(=C\c1cc2ccccc2o1)C1Nc2cccc3cccc(c23)N1`, the Potency result is “inactive” and the cell number change was 7.96%. The matching figures for `O=C(Nc1cccc([N+](=O)[O-])c1)c1ccccc1`: “inactive” and -11.6%.

Take `O=C1NC(=S)S/C1=C\C=C\c1ccc([N+](=O)[O-])o1`: the Potency is 6.51 µM (active) and the cell number change is -18.3%. The matching figures for `NS(=O)(=O)c1ccc(CNC(=O)CSc2nc3ccc(Cl)cc3[nH]2)cc1`: “inactive” and -16.1%. For `CCC/C(C)=N/NC(=O)c1ccccc1O`, in that order: “inactive” and 9.25%. As to `Nc1nc(C2CCCN2S(=O)(=O)c2ccc(Cl)cc2)cs1` (configuration not stated), the Potency entry was “inactive” and the cell number change came to -2%. The matching figures for `COc1ccc(OC)c(S(=O)(=O)N2CCC(C(=O)N3CCOCC3)CC2)c1`: “inactive” and 23.2%. Turning to `NC(=O)c1ccc(NC(=O)CSc2nnc(-c3ccccn3)n2N)cc1`, the Potency entry was “inactive” and the cell number change was found to be 1.07%. For `COc1ccc(S(=O)(=O)NC(C)C(=O)Nc2ccccc2F)cc1` (configuration not stated), in that order: “inactive” and 4.07%. For `CCCN(CC1CC1)C(=O)COC(=O)c1oc2c(F)cccc2c1C`, in that order: 1.64 µM (active) and 1.1%. In the case of `Cc1cccc(N2CC(C(=O)NCCC3=CCCCC3)CC2=O)c1C` (configuration not stated), the Potency entry is “inactive”.

`CCCCCOCC(O)CCC(=O)NN` (configuration not stated): the Potency entry is “inactive” and the cell number change is -19%. For `CC(=O)c1c2c3c(cccc3n(C)c1=O)C(=O)c1ccccc1-2`, in that order: “inactive” and -3.04%. For the molecule `COc1ccc(C(C)=O)cc1COC(=O)c1cccnc1Cl`, the Potency result is “inactive” and the cell number change was 20.9%. The matching figures for `CCCOc1ccc(S(=O)(=O)NNC(=O)c2cc3ccccc3o2)cc1`: “inactive” and -21.5%. For `Cc1ccc(-n2c3c(c(=O)[nH]c2=O)C(C(F)(F)F)(C(F)(F)F)NC(=O)N3)cc1`, in that order: “inactive” and 7.3%.

For the molecule `CCOC(=O)C1CCN(C(=O)CCCn2nc(CC)n3c(cc4occc43)c2=O)CC1`, the Potency entry is “inactive” and the cell number change is -12.6%.

As for `COc1ccc(CNS(=O)(=O)c2ccc(-n3cnnn3)c(C)c2)cc1`, the Potency was 18.4 µM (active) and the cell number change was -1.28%.

For the molecule `CCOc1ccc(-c2cc(C(=O)OC)nc3c2c(=O)n(C)c(=O)n3C)cc1`, the Potency entry is “inactive” and the cell number change was found to be 0.241%.

Turning to `CCOC(=O)/C(C#N)=C(/C)c1ccc(OC)cc1`, the Potency result was “inactive”. As for `COc1ccccc1CNS(=O)(=O)c1ccc(-n2cccn2)cc1`, the Potency result was “inactive” and the cell number change was found to be -13.2%.

As for `COc1ccccc1N(CC(=O)Nc1ccccc1C(=O)N1CCOCC1)S(C)(=O)=O`, the Potency entry was “inactive” and the cell number change is 1.26%. For `CN(C)CCCN(Cc1cc2cc3c(cc2[nH]c1=O)OCCO3)C(=O)NC1CCCCC1`, in that order: “inactive” and 0.0235%.

On to `O=S(=O)(NCC(c1ccco1)N1CCN(c2ccccc2F)CC1)c1ccc2c(c1)OCCO2` (configuration not stated), for which the Potency was 23.1 µM (active). As for `CC(C)(C)c1ccc(C(=O)N/N=C2\C3CN4CCN(C3)CC2(c2ccccc2)C4)cc1`, the Potency entry was “inactive” and the cell number change worked out at 8.22%. For `CCOCCn1c(N2CCCC2)nc2c1c(=O)n(C)c(=O)n2C`, in that order: “inactive” and -1.35%. Consider `CCC(NC(=O)Nc1nnc(C(F)(F)F)s1)(C(F)(F)F)C(F)(F)F`, for which the Potency was 16.4 µM (active) and the cell number change was -12.6%.
